Data reported in paper PMC5540273 (PLoS ONE, 2017).

Columns and labels:
Conditions in all cases: concentration: 1 μM, replicates: in singlicate; n = 1
[1] = tested on: EPHA1
[2] = tested on: EPHA2
[3] = tested on: EPHA3
[4] = tested on: EPHA4
[5] = tested on: EPHA5
[6] = tested on: EPHA6
[7] = tested on: EPHA7
[8] = tested on: EPHA8
[9] = tested on: EPHB1
[10] = tested on: EPHB2
[11] = tested on: EPHB3
[12] = tested on: EPHB4
[13] = tested on: EPHB6
[14] = tested on: ERBB2
[15] = tested on: ERBB3
[16] = tested on: ERBB4
[17] = tested on: T1, ERK1
T1 construct: gene MAPK3

[18] = tested on: T2, ERK2
T2 construct: gene MAPK1

[19] = tested on: T3, ERK3
T3 construct: gene MAPK6

[20] = tested on: T4, ERK4
T4 construct: gene MAPK4
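Also: KINOMEscan kinase panel screen.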

Compound	%Inh [1]	%Inh [2]	%Inh [3]	%Inh [4]	%Inh [5]	%Inh [6]	%Inh [7]	%Inh [8]	%Inh [9]	%Inh [10]	%Inh [11]	%Inh [12]	%Inh [13]	%Inh [14]	%Inh [15]	%Inh [16]	%Inh [17]	%Inh [18]	%Inh [19]	%Inh [20]
C[C@@H]1CC[C@H](C(=O)NC2CCCCC2)CN1c1cc(-c2ccc3c(N)n[nH]c3c2)nc(N)n1 [GSK2291363]	6%	23%	18%	12%	11%	10%	8%	22%	26%	8%	20%	21%	96.7%	21%	0%	35%	14%	25%	21%	28%
CCC(=O)c1c(-c2ccccc2)c2cc(Cl)ccc2c(=O)n1Cc1cc(S(C)(=O)=O)n(CC(F)F)n1	2%	0%	7%	2%	0%	2%	0%	0%	0%	0%	1%	0%	0%	0%	0%	0%	7%	11%	0%	0%
FC(F)(F)c1ccc(-c2ncn(CCCN3CCOCC3)c2-c2ccncc2)cc1 [SB-217780]	6%	5%	0%	12%	0%	7%	0%	0%	0%	0%	0%	9%	18%	16%	0%	47%	0%	0%	7%	0%
CCC(=O)c1c(-c2ccccc2)c2cc(Cl)ccc2c(=O)n1Cc1cc(S(C)(=O)=O)n(CC(N)=O)n1	0%	15%	0%	0%	0%	0%	0%	0%	0%	0%	0%	0%	15%	39%	0%	0%	0%	0%	0%	0%
COc1cc(Nc2nccc(N3CCC(NC(=O)C(C)c4ccc(Cl)cc4)C3)n2)cc(OC)c1OC (stereo not drawn) [GSK1379757]	4%	23%	0%	22%	0%	18%	2%	14%	0%	0%	23%	11%	94.7%	61%	0%	26%	0%	0%	5%	12%
CN1C(=O)C(Nc2cc(Cl)c(O)c(Cl)c2)=C(c2ccc(Cl)cc2)C1=O [SB-404321]	0%	0%	4%	0%	8%	0%	0%	0%	0%	15%	0%	0%	0%	24%	0%	0%	0%	9%	0%	0%
Cc1ccc(Oc2ccc(Nc3ncnc4cc[nH]c34)cc2C)cn1	13%	16%	3%	22%	16%	26%	0%	0%	5%	7%	26%	28%	53%	100%	24%	29%	0%	26%	0%	7%
O=C(Nc1ccc2c(c1)OCO2)NC1CCN(c2ccnc(NCc3ccc(F)cc3)n2)CC1 [GSK1379859]	8%	0%	0%	13%	0%	8%	1%	0%	0%	37%	15%	0%	4%	35%	0%	43%	0%	0%	9%	3%
CCCC(=O)Nc1n[nH]c2ncc(-c3cccc4ccccc34)cc12 [SB-642057]	0%	0%	0%	2%	0%	0%	4%	1%	15%	19%	0%	0%	41%	11%	0%	26%	8%	0%	0%	22%
Nc1n[nH]c2ncc(-c3ccccc3)cc12 [SB-517081]	0%	2%	0%	0%	0%	0%	5%	10%	18%	14%	9%	9%	39%	24%	0%	0%	3%	0%	0%	23%
CCS(=O)(=O)c1ccc(OC)c(Nc2ncc(-c3ccc(F)cc3)o2)c1.Cl [GW591947]	0%	0%	0%	0%	0%	0%	0%	1%	11%	64%	0%	0%	0%	13%	0%	0%	8%	7%	13%	21%
COc1ccc(CNC(=O)NC2CCN(c3ccnc(Nc4ccc(F)cc4)n3)C2)cc1 (stereo not drawn) [GSK1379706]	0%	7%	17%	8%	0%	0%	1%	16%	16%	30%	6%	16%	30%	41%	47%	2%	6%	14%	14%	0%
Cc1nn2c(=O)cc(N3CCOCC3)nc2n1Cc1cccc(Cl)c1Cl [GSK2342769]	10%	10%	0%	21%	0%	18%	0%	6%	0%	0%	16%	16%	0%	0%	0%	0%	0%	0%	0%	5%
O=c1cc(N2CCOCC2)nc2n(Cc3ccc(F)c(Cl)c3)ccn12 [GSK2297099]	12%	0%	18%	3%	0%	0%	6%	6%	7%	0%	8%	15%	5%	0%	0%	24%	0%	0%	0%	25%
CCc1ccc(-c2ccc3c(c2)-c2nn(C)cc2S(=O)(=O)N3C)cc1	4%	25%	0%	0%	0%	0%	0%	0%	0%	0%	0%	0%	12%	2%	24%	0%	3%	0%	0%	0%
CN1C(=O)C(Nc2ccccc2)=C(c2ccccc2)C1=O [SB-300079]	0%	0%	0%	0%	4%	0%	0%	0%	17%	0%	0%	0%	0%	20%	28%	18%	0%	10%	9%	31%
O=C(NCCNc1ccnc(Nc2ccc(F)cc2)n1)Nc1ccc2c(c1)OCO2 [GSK1379882]	15%	0%	0%	0%	0%	0%	0%	0%	18%	0%	0%	0%	38%	9%	10%	7%	0%	0%	9%	22%
O=C(Nc1n[nH]c2cc(-c3ccccc3F)ccc12)C1CC1 [SB-733371]	22%	0%	19%	0%	0%	5%	0%	22%	4%	0%	0%	5%	0%	0%	0%	18%	0%	0%	0%	0%
COc1ccc(-n2cnc3c(N)ncnc32)cc1 [SKF-97236]	0%	13%	0%	0%	4%	0%	1%	10%	19%	0%	0%	0%	1%	7%	0%	1%	14%	9%	0%	0%
COc1cccc(-n2cnc3c(N)ncnc32)c1 [SKF-97416]	9%	0%	4%	4%	3%	0%	0%	0%	0%	19%	0%	0%	28%	31%	46%	1%	0%	0%	5%	0%
Cc1c(Cn2c(C)nn3c(=O)cc(N4CCO[C@H](C)C4)nc23)cccc1C(F)(F)F [GSK2373690]	4%	26%	0%	3%	1%	0%	22%	29%	8%	0%	10%	0%	0%	7%	0%	32%	17%	14%	10%	2%

Compound	%Inh [1]	%Inh [2]	%Inh [3]	%Inh [4]	%Inh [5]	%Inh [6]	%Inh [7]	%Inh [8]	%Inh [9]	%Inh [10]	%Inh [11]	%Inh [12]	%Inh [13]	%Inh [14]	%Inh [15]	%Inh [16]	%Inh [17]	%Inh [18]	%Inh [19]	%Inh [20]
Nc1ncnc2c1ncn2-c1cccc2ccccc12 [SKF-97184]	0%	0%	0%	3%	0%	0%	0%	0%	0%	12%	0%	0%	0%	10%	26%	41%	0%	0%	0%	0%
Cn1c(=O)c(F)c(Nc2ccc(I)cc2F)c2c(=O)n(OC[C@H](O)CO)cnc21	36%	15%	0%	16%	5%	12%	14%	19%	20%	34%	17%	32%	0%	0%	41%	3%	0%	8%	9%	7%
COc1ccc(-c2cc3c(C)nc(N)nc3n([C@H]3CC[C@H](O)CC3)c2=O)cn1	12%	8%	0%	0%	0%	0%	0%	0%	0%	0%	0%	0%	4%	0%	0%	0%	0%	0%	0%	5%
O=C(NCc1cccs1)c1cc(C(=O)c2c(Cl)cccc2Cl)c[nH]1 [GW823670]	0%	0%	1%	4%	0%	0%	0%	4%	4%	0%	0%	0%	0%	0%	0%	20%	0%	5%	0%	0%
O=C(Nc1n[nH]c2nc(-c3ccccc3)c(Cl)cc12)C1CC1 [SB-734909]	19%	24%	17%	8%	0%	13%	17%	21%	0%	0%	7%	15%	48%	6%	32%	0%	0%	0%	0%	0%
COc1cc(Nc2nccc(N3CCC(NC(=O)C4COc5ccccc5O4)C3)n2)cc(OC)c1OC (stereo not drawn) [GSK1379761]	1%	17%	1%	2%	0%	0%	0%	5%	6%	8%	0%	7%	93.9%	50%	37%	30%	0%	0%	5%	15%
COc1cc2ncn(-c3cc(OCCCc4ccccc4)c(C(N)=O)s3)c2cc1OC [GSK205189]	0%	0%	0%	3%	1%	5%	5%	17%	4%	0%	0%	6%	39%	12%	0%	0%	5%	3%	0%	0%
COc1cc2ncn(-c3cc(OCc4ccncc4)c(C(N)=O)s3)c2cc1OC [GSK336313]	21%	0%	12%	0%	0%	0%	4%	0%	7%	0%	0%	10%	22%	0%	0%	22%	0%	0%	28%	46%
COc1cc2nccc(Nc3ccc(OCc4ccc(NC(C)=O)cc4)cc3)c2cc1OC.Cl [GW440135]	19%	16%	0%	13%	0%	16%	5%	5%	6%	0%	32%	19%	19%	31%	40%	9%	0%	0%	5%	0%
COc1ccc(-c2coc3ccc(-c4nnc(SCc5cccc(C#N)c5)o4)cc23)cc1	7%	3%	2%	25%	21%	26%	0%	0%	0%	5%	6%	0%	0%	14%	0%	0%	0%	26%	0%	0%
Cc1nc(N(C)[C@H]2CN(C(=O)CC#N)CC[C@H]2C)c2cc[nH]c2n1	0%	0%	28%	20%	2%	0%	10%	12%	8%	0%	6%	9%	19%	7%	0%	0%	8%	13%	5%	19%
Cc1cc(Nc2nc(-c3cccc(C)n3)nc3ccccc23)ccn1 [GW872411]	0%	0%	18%	0%	0%	0%	0%	0%	0%	0%	0%	0%	0%	0%	0%	0%	0%	0%	0%	0%
Cc1nnc(-c2ccc(C)c(-c3ccc(C(=O)O)cc3)c2)o1 [GW608005]	0%	0%	0%	18%	0%	9%	0%	0%	8%	0%	6%	5%	0%	36%	0%	76%	0%	0%	0%	0%
CC(C)(C)c1ccc(C(=O)Nc2cn3cc(-c4ccccc4)ccc3n2)cc1	0%	0%	6%	6%	0%	0%	0%	0%	11%	0%	3%	0%	0%	50%	0%	4%	0%	0%	0%	6%
CCC(=O)c1c(-c2ccccc2)c2cc(Cl)ccc2c(=O)n1Cc1cc(S(C)(=O)=O)n(CCC(C)(C)O)n1	0%	22%	4%	17%	11%	34%	10%	12%	6%	18%	9%	0%	21%	0%	7%	20%	12%	32%	14%	14%
CCn1c(-c2ccoc2)nc2cnccc21 [SB-733887]	9%	0%	0%	9%	0%	7%	12%	24%	19%	0%	17%	0%	26%	8%	14%	0%	0%	0%	12%	11%
Nc1nc(N)c2nc(-c3ccccc3)[nH]c2n1 [SKF-12778]	12%	20%	3%	17%	3%	8%	3%	4%	18%	10%	0%	13%	39%	22%	4%	0%	7%	5%	6%	0%
COc1cc2nccc(Nc3cccc(Oc4ccccc4)c3)c2cc1OC.Cl [GW284543]	10%	0%	12%	0%	0%	0%	0%	6%	11%	0%	0%	0%	79%	24%	66%	31%	18%	0%	0%	10%
Nc1nccc2scc(-c3ccc4c(c3)CCN4C(=O)Cc3ccccc3)c12 [GSK2576924]	9%	6%	38%	4%	0%	2%	4%	15%	0%	14%	4%	22%	88%	31%	0%	8%	0%	0%	0%	33%
CCC(=O)c1c(-c2ccccc2)c2cc(Cl)ccc2c(=O)n1Cc1ccc(C(=O)O)cc1	0%	0%	7%	7%	0%	6%	0%	4%	9%	0%	5%	0%	0%	16%	0%	0%	0%	5%	0%	0%
Cc1nnc(-c2ccc3ncn(-c4ccc(S(C)=O)cc4)c3c2)o1 (stereo not drawn)	0%	0%	5%	46%	17%	50%	1%	0%	1%	15%	35%	6%	3%	29%	0%	11%	0%	26%	0%	15%
